# Experimental data taken from PubChem BioAssay (Tox21).
# Unmarked numbers belong to inactive results. Inconclusive results are not listed. Entries that show only a call come without a potency. Active and inactive are the calls of the source. Unless noted, calls come from the whole dose curve.
# What was measured:
# [1] = qHTS assay to identify small molecule agonists of the sonic hedgehog signaling (Shh) pathway (AID 1259368);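 note: NIH/3T3-derived 3T3Gli1-Luc cells carrying a stable Gli1-driven firefly luciferase reporter; series mostly up to about 92 µM; nearly all actives have a fitted effect of over 15% in size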
# How it was run: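 Hedgehog pathway agonism scored by increased firefly luciferase luminescence in 3T3Gli1-Luc cells treated 24 hr at 37 C; detection used a 30 min room-temperature reagent incubation.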
# [2] = qHTS assay to identify small molecule antagonists of the sonic hedgehog signaling (Shh) pathway (AID 1259369); note: nearly all actives have a fitted effect of over 45% in size
# How it was run: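 NIH/3T3 stable Gli1-Luc clone, 2,000 cells/well, 4hr settle; cpd + conditioned medium 24hr; Luc reagent 30min RT; luminescence.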
# [3] = qHTS assay to identify small molecule agonists of the androgen receptor (AR) signaling pathway in the presence of an antagonist - cell viability counter screen (AID 1259379; active = well fitted curve in the direction sought with a large enough effect in the repeat runs; an effect the other way counts as inactive or inconclusive; note: nearly all actives have a fitted effect of over 25% in size; note: potency is the fitted concentration of half-maximal effect)
# How it was run: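 MDA-kb2 viability measured by CellTiter-Fluor fluorescence in the same wells as the luciferase signal; nilutamide 3.0uM final; 15-point compound titration; 16 hr at 37C.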
# [4] = biological target: Estrogen receptor (Homo sapiens) (UniProt P03372); assay: qHTS assay to identify small molecule agonists of the estrogen receptor alpha (ER-alpha) signaling pathway in the presence of an antagonist (AID 1259383); note: nearly all actives have a fitted effect of over 15% in size; note: potency is the fitted concentration of half-maximal effect; for activation: top concentration of the series differs between compounds
# Sequence of Estrogen receptor (Homo sapiens) (P03372 whole entry, looked up): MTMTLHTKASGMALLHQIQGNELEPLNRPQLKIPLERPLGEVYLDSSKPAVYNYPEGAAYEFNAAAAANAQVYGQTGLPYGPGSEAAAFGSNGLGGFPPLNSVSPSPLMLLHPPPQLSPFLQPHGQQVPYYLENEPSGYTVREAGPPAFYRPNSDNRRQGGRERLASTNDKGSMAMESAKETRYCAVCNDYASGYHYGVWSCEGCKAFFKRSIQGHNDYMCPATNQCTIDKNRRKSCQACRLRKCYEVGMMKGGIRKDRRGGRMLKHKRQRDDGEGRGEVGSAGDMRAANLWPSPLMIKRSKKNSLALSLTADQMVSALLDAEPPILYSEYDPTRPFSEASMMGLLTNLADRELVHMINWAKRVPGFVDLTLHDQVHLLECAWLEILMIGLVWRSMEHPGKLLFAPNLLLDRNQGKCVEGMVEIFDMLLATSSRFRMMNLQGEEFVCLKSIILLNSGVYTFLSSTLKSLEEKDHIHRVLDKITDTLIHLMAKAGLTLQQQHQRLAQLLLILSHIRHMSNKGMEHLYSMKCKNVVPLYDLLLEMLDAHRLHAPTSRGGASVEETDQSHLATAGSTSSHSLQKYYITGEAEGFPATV
# How it was run: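 Quantitative HTS confirmation: compounds titrated at 15 concentrations onto estrogen-deprived VM7Luc4E2 cells carrying a four-ERE luciferase construct, with ICI-182,780 present at 10.0nM final. Signal is luminescence after 22hr exposure.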
# [5] = qHTS assay to identify small molecule agonists or antagonists of the thyroid stimulating hormone receptor (TSHR) signaling pathway - wild type cell line counter screen (AID 1259384)
# How it was run: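 Counter screen in untransfected Hek293: compounds (15-point titration, triplicate) plus phosphodiesterase inhibitor Ro20-1724 added after 18 h plating; 30 min RT. Intracellular cAMP via competitive d2/cryptate immunoassay, 1 h incubation.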
# [6] = biological target: Estrogen receptor beta (Homo sapiens) (UniProt Q92731); assay: qHTS assay to identify small molecule agonists of the estrogen receptor beta (ER-beta) signaling pathway (AID 1259377; active = well fitted activation curve with a large enough effect in the signal ratio in the repeat runs, not every such curve was filed as active; the % refers to the signal ratio; note: potency is the fitted concentration of half-maximal effect)
# Sequence of Estrogen receptor beta (Homo sapiens) (Q92731 whole entry, looked up): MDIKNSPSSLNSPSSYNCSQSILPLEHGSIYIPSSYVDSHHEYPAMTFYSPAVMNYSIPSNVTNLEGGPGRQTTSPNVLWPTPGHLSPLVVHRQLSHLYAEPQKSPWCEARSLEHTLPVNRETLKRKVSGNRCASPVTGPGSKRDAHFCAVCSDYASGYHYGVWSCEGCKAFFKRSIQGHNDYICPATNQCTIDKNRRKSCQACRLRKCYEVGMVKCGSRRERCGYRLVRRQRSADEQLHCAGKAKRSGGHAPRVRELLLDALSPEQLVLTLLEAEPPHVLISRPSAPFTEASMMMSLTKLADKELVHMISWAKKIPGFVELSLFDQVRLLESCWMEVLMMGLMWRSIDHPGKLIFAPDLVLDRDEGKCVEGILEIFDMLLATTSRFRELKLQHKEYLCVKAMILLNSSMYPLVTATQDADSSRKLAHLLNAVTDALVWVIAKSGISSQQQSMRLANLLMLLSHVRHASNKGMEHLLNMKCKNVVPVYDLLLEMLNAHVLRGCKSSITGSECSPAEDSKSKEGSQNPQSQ
# How it was run: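 qHTS in ER-beta-UAS-bla HEK293T cells: 6 hr settling, then 16 hr compound at 37C, then LiveBLAzer substrate 2 h at RT before fluorescence reading.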
# [7] = qHTS assay to identify small molecule agonists of the estrogen receptor beta (ER-beta) signaling pathway - cell viability counter screen (AID 1259380; active = well fitted curve in the direction sought with a large enough effect in the repeat runs; an effect the other way counts as inactive or inconclusive; note: nearly all actives have a fitted effect of over 30% in size; note: potency is the fitted concentration of half-maximal effect)
# How it was run: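 Measured: luminescence from CellTiter-Glo after 30 min at room temperature, added to wells already read for the LiveBLAzer FRET reporter (2 hr substrate); ER-beta-UAS-bla HEK293T cells had 16 hr compound treatment at 37C, 5% CO2.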
# [8] = qHTS assay to identify small molecule antagonists of the estrogen receptor beta (ER-beta) signaling pathway - cell viability counter screen (AID 1259382; active = well fitted curve in the direction sought with a large enough effect in the repeat runs; an effect the other way counts as inactive or inconclusive; note: nearly all actives have a fitted effect of over 55% in size; note: potency is the fitted concentration of half-maximal effect)
# How it was run: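 Readout: luminescence, CellTiter-Glo, same wells as bla assay. System: ER-beta-UAS-bla GripTite HEK293T, 2% charcoal-stripped FBS. Exposure: compounds plus 1nM 17-beta-estradiol, 16 hr, 37C.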
# [9] = biological target: Estrogen receptor beta (Homo sapiens) (UniProt Q92731); assay: qHTS assay to identify small molecule antagonists of the estrogen receptor beta (ER-beta) signaling pathway (AID 1259378; active = well fitted inhibition curve with a large enough effect in the signal ratio in the repeat runs, not every such curve was filed as active; the % refers to the signal ratio)
# How it was run: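 Antagonist mode: compounds added to beta-lactamase reporter HEK293T ER-beta-UAS cells stimulated with E2 (1nM final), 16 hr at 37C. LiveBLAzer B/G FRET substrate, 2 hours room temperature, fluorescence read-out.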
# [10] = biological target: Androgen receptor (Homo sapiens) (UniProt P10275); assay: qHTS assay to identify small molecule agonists of the androgen receptor (AR) signaling pathway in the presence of an antagonist (AID 1259381); note: nearly all actives have a fitted effect of over 15% in size
# Sequence of Androgen receptor (Homo sapiens) (P10275 whole entry, looked up): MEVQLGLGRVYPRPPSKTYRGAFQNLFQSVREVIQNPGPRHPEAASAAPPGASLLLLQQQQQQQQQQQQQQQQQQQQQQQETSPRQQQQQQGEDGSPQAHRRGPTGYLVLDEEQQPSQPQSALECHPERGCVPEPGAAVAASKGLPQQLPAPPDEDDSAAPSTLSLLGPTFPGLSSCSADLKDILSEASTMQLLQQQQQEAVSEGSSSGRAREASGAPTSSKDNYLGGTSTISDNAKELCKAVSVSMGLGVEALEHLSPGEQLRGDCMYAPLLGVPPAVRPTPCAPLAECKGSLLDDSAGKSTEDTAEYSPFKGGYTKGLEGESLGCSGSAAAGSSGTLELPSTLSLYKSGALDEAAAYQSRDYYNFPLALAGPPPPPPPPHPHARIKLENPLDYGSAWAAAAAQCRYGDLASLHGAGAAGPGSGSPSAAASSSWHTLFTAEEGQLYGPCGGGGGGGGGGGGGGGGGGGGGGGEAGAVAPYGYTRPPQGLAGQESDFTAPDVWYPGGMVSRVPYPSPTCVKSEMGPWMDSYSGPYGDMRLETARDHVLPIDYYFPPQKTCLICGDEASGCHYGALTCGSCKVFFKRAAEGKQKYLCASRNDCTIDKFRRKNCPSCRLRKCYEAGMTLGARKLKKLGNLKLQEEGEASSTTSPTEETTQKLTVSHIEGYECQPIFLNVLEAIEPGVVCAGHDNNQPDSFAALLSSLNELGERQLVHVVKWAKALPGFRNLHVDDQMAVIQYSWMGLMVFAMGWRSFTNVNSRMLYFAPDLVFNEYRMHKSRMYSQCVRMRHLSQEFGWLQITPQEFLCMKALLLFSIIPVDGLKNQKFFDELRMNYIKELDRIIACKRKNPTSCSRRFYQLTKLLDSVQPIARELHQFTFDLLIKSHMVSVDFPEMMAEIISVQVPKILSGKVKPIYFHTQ
# How it was run: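 Luminescent ONE-Glo read, 30min at room temperature, follows 16hr compound exposure (15 concentrations) of MDA-kb2 cells at 37C, 0% CO2, with nilutamide added at 3.0uM final.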
SMILES,Potency [1],Potency [2],Potency [3],Potency [4],outcome [5],Potency [6],Potency [7],Potency [8],Potency [9],Potency [10]
CC(C)Oc1ccccc1O,inactive,inactive,inactive,inactive,inactive,–,–,–,–,–
CC(C)(Cc1c[nH]c2ccccc12)NCC(O)COc1ccccc1C#N (configuration not stated),inactive,–,inactive,–,inactive,inactive,29.8 µM (active),26.6 µM (active),–,–
C[C@]12CCC(=O)C=C1[C@@H]1C[C@@H]1[C@H]1[C@@H]3[C@@H]4C[C@@H]4[C@@]4(CCC(=O)O4)[C@@]3(C)CC[C@@H]12,inactive,–,inactive,–,–,–,–,–,–,–
COc1cc(CNC(=O)CCCC/C=C/C(C)C)ccc1O,inactive,inactive,inactive,inactive,inactive,–,–,–,–,–
COc1ccc(/C=C/c2cc(OC)cc(=O)o2)cc1,–,inactive,inactive,inactive,–,inactive,inactive,inactive,inactive,–
O=C(NC1CCN(CCc2c[nH]c3ccccc23)CC1)c1ccccc1,inactive,–,–,–,inactive,inactive,–,inactive,inactive,–
Clc1ccccc1-c1nc(-c2ccncc2)no1,–,inactive,inactive,–,inactive,–,inactive,inactive,–,–
CCOCCn1c(N2CCCN(C)CC2)nc2ccccc21,inactive,–,inactive,–,–,inactive,inactive,inactive,inactive,inactive
COc1cc(C)c(Cc2cnc(N)nc2N)cc1OC,inactive,–,inactive,inactive,–,–,inactive,inactive,–,–
CCC[Si](OC)(OC)OC,inactive,–,inactive,inactive,inactive,inactive,inactive,inactive,inactive,inactive
Clc1cc(Cl)c2c(c1)N=C1CCCCCN1C2,inactive,inactive,inactive,inactive,inactive,–,–,–,–,–
COc1ccc(C(=O)c2ccc(C)cc2)c(O)c1,–,inactive,inactive,inactive,inactive,–,inactive,inactive,–,–
CC(=O)S[C@H](C(=O)N[C@H]1Cc2ccccc2[C@H]2CCC[C@@H](C(=O)O)N2C1=O)C(C)C,inactive,inactive,inactive,–,inactive,–,–,–,–,–
O=C(N[C@@H](Cc1ccccc1)[C@@H](O)C(=O)N1C[C@@H](O)[C@@H](O)C1)c1cc2cc(Cl)ccc2[nH]1,inactive,inactive,inactive,inactive,inactive,–,–,–,–,–
O=c1[nH]nc(-c2ccc([N+](=O)[O-])o2)o1,inactive,–,54.5 µM (active),inactive,inactive,–,inactive,inactive,inactive,–
O=C(Cl)c1cc(Cl)cc(Cl)c1,inactive,–,inactive,–,inactive,inactive,inactive,–,inactive,–
OCC(O)c1ccccc1 (configuration not stated),inactive,inactive,inactive,inactive,inactive,–,–,–,–,–
CCCC1CCOC(C)S1 (configuration not stated),inactive,–,inactive,inactive,inactive,–,inactive,inactive,inactive,inactive
CCCCCCC/C=C/C=O,inactive,–,inactive,inactive,inactive,–,inactive,inactive,–,–
O=C(O)c1ccncc1,inactive,–,inactive,–,inactive,–,inactive,–,inactive,inactive
CO[C@@H]1[C@@H](O[C@@H]2O[C@H](C)[C@@H](O[C@H]3C[C@@](C)(O)[C@@H](O)[C@H](C)O3)[C@H](N(C)C)[C@H]2O)[C@@H](CC=O)C[C@@H](C)[C@@H](O[C@@H]2CC[C@H](N(C)C)[C@@H](C)O2)/C=C/C=C/C[C@@H](C)OC(=O)C[C@H]1OC(C)=O,inactive,–,inactive,inactive,–,inactive,–,inactive,inactive,–
C=CC(C)(O)CC/C=C(/C)CCC=C(C)C (configuration not stated),inactive,–,inactive,–,–,inactive,inactive,inactive,inactive,–
Oc1ccc(Oc2ccccc2)cc1,inactive,–,inactive,–,inactive,11.6 µM (active),inactive,–,–,–
c1ccc(CCNc2nc(-c3ccccc3)cs2)cc1,–,inactive,inactive,0.944 µM (active),inactive,inactive,–,inactive,inactive,–
CCn1nc(Cc2ccccc2)cc1C1CCN(C[C@H]2C[C@H](N(C)[C@@H](C(=O)O)C(C)C)C[C@@H]2c2cccc(F)c2)CC1,inactive,–,inactive,inactive,inactive,inactive,–,inactive,–,–
CCOc1cc(OCC)c(C(C)=O)cc1OCC,inactive,–,–,inactive,inactive,inactive,–,inactive,inactive,inactive
CC(Cc1ccccc1)(NC(=O)CN)c1ccccc1 (configuration not stated),inactive,–,inactive,inactive,inactive,–,–,inactive,inactive,–
Cc1ccccc1CCO,inactive,–,inactive,inactive,inactive,inactive,inactive,inactive,inactive,–
CCOc1ccc(NC(C)=O)cc1N,inactive,–,inactive,inactive,inactive,–,inactive,–,inactive,inactive
